In PubChem BioAssay (EPA / NIEHS):
The source made the active and inactive calls. The calls were made as follows: active = hit-call score of the fitted dose curve at least 0.9, where 1 is the maximum; inactive = score below 0.9.

Experiments:
Conditions in all cases: mRNA level, 48 h; actives raise or lower the signal
[1] = read-out: Intercellular Adhesion Molecule 1 (ICAM1), ICAM1 (gene 3383); assay: LTEA_HepaRG_ICAM1: Life Technologies and Expression Analysis (LTEA) Assay for Intercellular Adhesion Molecule 1 (ICAM1) using HepaRG (AID 2283507)
Summary of the method: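 ICAM1 transcript levels measured by qRT-PCR, normalized to three housekeeping genes (ACTB, GAPDH, POLR2A), after 48 h chemical exposure of HepaRG cells. Duplicate eight-point half-log series from 100 uM in 0.5% DMSO; gain or loss fitted against vehicle.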

[2] = read-out: Insulin-like growth factor-binding protein 1 (IGFBP1), IGFBP1 (gene 3484); assay: LTEA_HepaRG_IGFBP1: Life Technologies and Expression Analysis (LTEA) Assay for Insulin-like growth factor-binding protein 1 (IGFBP1) using HepaRG (AID 2283508)
Summary of the method: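 Read-out is qRT-PCR transcript level normalized to three housekeeping genes, fitted in both directions against 0.5% DMSO. Differentiated HepaRG cells received eight half-log concentrations (top 100 uM) in duplicate for 48 h in serum-free induction medium.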

[3] = read-out: Interleukin 6 (IL6), IL6 (gene 3569); assay: LTEA_HepaRG_IL6: Life Technologies and Expression Analysis (LTEA) Assay for Interleukin 6 (IL6) using HepaRG (AID 2283509)
Summary of the method: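 qRT-PCR read-out of IL6 transcript, normalized to three housekeeping genes, after 48 h chemical exposure of HepaRG cells; 8-point half-log series, top 100 uM, 0.5% DMSO vehicle. Bidirectional curve fitting against DMSO baseline.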

[4] = read-out: Potassium channel subfamily K member 1 (KCNK1), KCNK1 (gene 3775); assay: LTEA_HepaRG_KCNK1: Life Technologies and Expression Analysis (LTEA) Assay for Potassium channel subfamily K member 1 (KCNK1) using HepaRG (AID 2283511)
Summary of the method: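 HepaRG, 48 h exposure, 8-pt half-log series top 100 uM, 0.5% DMSO vehicle, duplicates. Readout: KCNK1 transcript by qRT-PCR (Fluidigm array), housekeeping-normalized; bidirectional curve fit relative to DMSO baseline.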

[5] = read-out: Keratin 19 (KRT19), KRT19 (gene 3880); assay: LTEA_HepaRG_KRT19: Life Technologies and Expression Analysis (LTEA) Assay for Keratin 19 (KRT19) using HepaRG (AID 2283512)
Summary of the method: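 KRT19 transcript measured by TaqMan qRT-PCR, referenced to three housekeeping genes, after HepaRG cells received test chemicals for 48 h. Eight half-log concentrations, top 100 uM, 0.5% DMSO vehicle; increases and decreases both fitted.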

[6] = read-out: Lipase C (LIPC), LIPC (gene 3990); assay: LTEA_HepaRG_LIPC: Life Technologies and Expression Analysis (LTEA) Assay for Lipase C (LIPC) using HepaRG (AID 2283514)
Summary of the method: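 HepaRG, 48 h exposure, 8-pt half-log series from 100 uM in 0.5% DMSO, duplicates. Readout: LIPC mRNA by Fluidigm qRT-PCR, housekeeping-normalized (ACTB/GAPDH/POLR2A). Gain or loss fitted bidirectionally against DMSO baseline.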

[7] = read-out: MicroRNA 122 (MIR122), gene 406906; assay: LTEA_HepaRG_MIR122: Life Technologies and Expression Analysis (LTEA) Assay for MicroRNA 122 (MIR122) using HepaRG (AID 2283516); also: the transcript read is the microRNA miR-122
Summary of the method: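 qRT-PCR read-out (TaqMan, Fluidigm array), normalized to three housekeeping genes; HepaRG cells dosed 48 h at 8 concentrations up to 100 uM in 0.5% DMSO, duplicate; gain or loss fitted against DMSO baseline.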

[8] = read-out: matrix metalloproteinase-10 (MMP10), MMP10 (gene 4319); assay: LTEA_HepaRG_MMP10: Life Technologies and Expression Analysis (LTEA) Assay for matrix metalloproteinase-10 (MMP10) using HepaRG (AID 2283517)
Summary of the method: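 Transcript levels come from Fluidigm qRT-PCR normalized to three housekeeping genes, with curves fitted bidirectionally against 0.5% DMSO. Human HepaRG cells were dosed for 48 hours at concentrations up to 100 uM.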

[9] = read-out: matrix metalloproteinase-3 (MMP3), MMP3 (gene 4314); assay: LTEA_HepaRG_MMP3: Life Technologies and Expression Analysis (LTEA) Assay for matrix metalloproteinase-3 (MMP3) using HepaRG (AID 2283519)
Summary of the method: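 qRT-PCR read-out of MMP3 mRNA (normalised to three housekeeping genes) in HepaRG liver cells after 48 h chemical exposure; 8-point half-log series, top 100 uM, 0.5% DMSO vehicle. Bidirectional curve fitting against DMSO baseline.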

[10] = read-out: Nuclear factor NF-kappa-B p105 subunit (Homo sapiens) (UniProt P19838); assay: LTEA_HepaRG_NFKB1: Life Technologies and Expression Analysis (LTEA) Assay for Nuclear Factor Kappa B Subunit 1 (NFKB1) using HepaRG (AID 2283521)
Summary of the method: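 Differentiated human HepaRG cells were exposed for 48 h in serum-free induction medium to eight concentrations (top 100 uM, half-log steps, 0.5% DMSO), in duplicate. NFKB1 mRNA was measured by TaqMan qRT-PCR, normalized to ACTB/GAPDH/POLR2A, and fitted bidirectionally against DMSO.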

[11] = read-out: Protein phosphatase 2A (PPP2R4), PTPA (gene 5524); assay: LTEA_HepaRG_PPP2R4: Life Technologies and Expression Analysis (LTEA) Assay for Protein phosphatase 2A (PPP2R4) using HepaRG (AID 2283522)
Summary of the method: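 HepaRG, 48 h exposure, 8-pt half-log series from 100 uM, 0.5% DMSO vehicle, duplicates. Readout: PPP2R4 mRNA, Fluidigm qRT-PCR, housekeeping-normalized. Bidirectional curve fit vs DMSO baseline.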

[12] = read-out: Phosphatase and tensin (PTEN), PTEN (gene 5728); assay: LTEA_HepaRG_PTEN: Life Technologies and Expression Analysis (LTEA) Assay for Phosphatase and tensin (PTEN) using HepaRG (AID 2283523)
Summary of the method: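 HepaRG, 48 h exposure, 8-pt half-log series from 100 uM top, 0.5% DMSO vehicle, duplicates. Readout: Fluidigm qRT-PCR of PTEN transcript; housekeeping normalization (ACTB, GAPDH, POLR2A). Gain or loss fitted relative to DMSO baseline.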

[13] = read-out: solute carrier (SLC22A1), SLC22A1 (gene 6580); assay: LTEA_HepaRG_SLC22A1: Life Technologies and Expression Analysis (LTEA) Assay for solute carrier (SLC22A1) using HepaRG (AID 2283524)
Summary of the method: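 qRT-PCR readout (TaqMan, Fluidigm arrays) of SLC22A1 transcript, normalized to three housekeeping genes; bidirectional curve fit relative to 0.5% DMSO vehicle. Differentiated human HepaRG cells, 48 h chemical exposure, top concentration 100 uM, half-log steps, eight points.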

[14] = read-out: Pyruvate Dehydrogenase Kinase 4 (PDK4), PDK4 (gene 5166); assay: LTEA_HepaRG_PDK4: Life Technologies and Expression Analysis (LTEA) Assay for Pyruvate Dehydrogenase Kinase 4 (PDK4) using HepaRG (AID 2283525)
Summary of the method: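 HepaRG (human liver line), 48 h chemical exposure, 8-pt half-log CRC top 100 uM, 0.5% DMSO vehicle, duplicates. Readout: TaqMan qRT-PCR of PDK4 mRNA, housekeeping-normalized; gain/loss fit relative to DMSO baseline.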

[15] = read-out: NAD(P)H dehydrogenase [quinone] 1 (NQO1), NQO1 (gene 1728); assay: LTEA_HepaRG_NQO1: Life Technologies and Expression Analysis (LTEA) Assay for NAD(P)H dehydrogenase [quinone] 1 (NQO1) using HepaRG (AID 2283526)
Summary of the method: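 qRT-PCR read-out (Fluidigm TaqMan), normalized to three housekeeping genes, after 48 h chemical exposure of HepaRG cells. Concentrations: eight points, top 100 uM, half-log steps, 0.5% DMSO vehicle. Gain or loss of signal fitted relative to DMSO.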

[16] = read-out: Lipoprotein lipase (LPL), LPL (gene 4023); assay: LTEA_HepaRG_LPL: Life Technologies and Expression Analysis (LTEA) Assay for Lipoprotein lipase (LPL) using HepaRG (AID 2283515)
Summary of the method: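 HepaRG, 48 h exposure, 8-pt half-log dilutions from 100 uM, 0.5% DMSO vehicle, duplicates; qRT-PCR (Fluidigm array) of LPL mRNA vs housekeeping genes; bidirectional curve fit relative to DMSO baseline.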

MYC, MYC (gene 4609) = assay: LTEA_HepaRG_MYC: Life Technologies and Expression Analysis (LTEA) Assay for MYC using HepaRG (AID 2283518)
Summary of the method: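 MYC transcript changes, up or down relative to 0.5% DMSO, from TaqMan qRT-PCR normalized to three housekeeping genes. Human HepaRG cultures received chemicals for 48 h at eight half-log concentrations up to 100 uM, in duplicate.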

[17] = read-out: Paternally Expressed 10 (PEG10), PEG10 (gene 23089); assay: LTEA_HepaRG_PEG10: Life Technologies and Expression Analysis (LTEA) Assay for Paternally Expressed 10 (PEG10) using HepaRG (AID 2283520);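 as to AC50: PEG10 transcript by qRT-PCR normalised to ACTB GAPDH and POLR2A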
Summary of the method: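 qRT-PCR read-out: PEG10 mRNA normalised to three housekeeping genes, fitted bidirectionally against 0.5% DMSO vehicle. HepaRG cells received test chemicals for 48 h in serum-free induction medium, 8 points, top 100 uM, half-log steps.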

[18] = read-out: JUN Transcription Factor, JUN (gene 3725); assay: LTEA_HepaRG_JUN: Life Technologies and Expression Analysis (LTEA) Assay for JUN Transcription Factor using HepaRG (AID 2283513)
Summary of the method: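 HepaRG, 48 h exposure, 8-pt half-log series top 100 uM, 0.5% DMSO, duplicate. JUN mRNA by qRT-PCR (Fluidigm), housekeeping-normalized (ACTB/GAPDH/POLR2A); bidirectional curve fit vs DMSO baseline.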

Measured: AC50

Nuclear factor NF-kappa-B p105 subunit (Homo sapiens), sequence (P19838 whole entry, looked up): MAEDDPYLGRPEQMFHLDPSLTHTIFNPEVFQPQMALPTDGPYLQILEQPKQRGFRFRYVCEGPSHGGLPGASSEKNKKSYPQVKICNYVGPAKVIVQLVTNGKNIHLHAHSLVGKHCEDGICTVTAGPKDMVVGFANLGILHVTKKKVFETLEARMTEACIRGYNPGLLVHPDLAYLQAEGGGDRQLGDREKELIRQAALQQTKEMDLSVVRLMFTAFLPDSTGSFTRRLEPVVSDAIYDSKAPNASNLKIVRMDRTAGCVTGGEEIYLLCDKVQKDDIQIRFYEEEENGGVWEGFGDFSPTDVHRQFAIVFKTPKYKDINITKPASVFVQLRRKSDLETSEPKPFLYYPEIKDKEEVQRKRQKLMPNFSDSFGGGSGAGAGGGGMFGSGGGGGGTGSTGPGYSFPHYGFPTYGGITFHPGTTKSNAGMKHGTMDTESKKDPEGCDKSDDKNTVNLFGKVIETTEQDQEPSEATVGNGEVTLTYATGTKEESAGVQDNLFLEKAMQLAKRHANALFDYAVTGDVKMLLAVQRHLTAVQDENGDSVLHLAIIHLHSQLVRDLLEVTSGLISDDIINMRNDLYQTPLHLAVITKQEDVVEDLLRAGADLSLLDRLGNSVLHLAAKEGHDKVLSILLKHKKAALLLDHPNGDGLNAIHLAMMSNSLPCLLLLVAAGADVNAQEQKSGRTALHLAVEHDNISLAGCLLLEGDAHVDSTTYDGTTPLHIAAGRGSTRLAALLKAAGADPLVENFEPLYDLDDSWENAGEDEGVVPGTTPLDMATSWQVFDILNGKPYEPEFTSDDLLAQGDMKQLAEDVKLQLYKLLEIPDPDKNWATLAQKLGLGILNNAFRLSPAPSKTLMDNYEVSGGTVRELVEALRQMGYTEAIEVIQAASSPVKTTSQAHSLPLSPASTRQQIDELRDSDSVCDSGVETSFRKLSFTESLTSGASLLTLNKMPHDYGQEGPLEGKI

CCCCC(CC)COC(=O)CCCCC(=O)OCC(CC)CCCC (centres undefined)
not listed: [16] | MYC, MYC (gene 4609) | [17] | [18]
inactive: all other assays above

CCC(C)(C)C1CCC(O)CC1 (centres undefined)
not listed: [18]
inactive: all other assays above

OCCC(F)(F)C(F)(F)C(F)(F)C(F)(F)C(F)(F)C(F)(F)F
not listed: [10] | [16] | MYC, MYC (gene 4609) | [17]
inactive: all other assays above

CCCOc1sc(C(=O)N2CCC(c3cc(CN)ccc3F)CC2)c(C)c1Br
not listed: [16] | MYC, MYC (gene 4609) | [17]
inactive: all other assays above

Nc1cccc2c(N)cccc12
active: [5] 22.6 µM | [6] 73.3 µM | [17] 9.92 µM | [13] 50 µM
not listed: [16] | MYC, MYC (gene 4609) | [18]
inactive: all other assays above

O=c1c(-c2ccc(O)cc2)coc2cc(O)ccc12
not listed: [9] | [16] | MYC, MYC (gene 4609) | [17] | [18]
inactive: all other assays above

CCCCCCCCC(=O)O
not listed: [10] | [16] | [17] | [18]
inactive: all other assays above
